PubChem BioAssay (NCI)
Compounds without any hit were thinned out: in the full panel of roughly 79,000, 15% have a hit. Active and inactive are the calls of the source. No stated cut-off is given here; in the data, active means growth inhibition above about 70%; inactive means the rest.

Assay: NCI Yeast Anticancer Drug Screen. Data for the wt2 strain (AID 169);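 further: 0% = growth of vehicle-treated yeast cultures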
Conditions: S. cerevisiae wt2 strain growth inhibition, hits give high values
Protocol: Growth inhibition of yeast strains with defined genetic alterations is measured as a screen for potential anti-cancer activity. Selected strains with alterations in DNA damage repair or cell cycle control were exposed to compounds and growth inhibition was measured relative to vehicle treated controls. The strain used in this assay is wt2

SMILES | growth inhibition (at 1.2 µM) | growth inhibition (at 3.7 µM) | growth inhibition (at 11.0 µM) | growth inhibition (at 33.0 µM) | growth inhibition (at 100.0 µM)
COC(=O)C(=O)CC(=O)c1cccc(OC)c1 | -5% (inactive) | 9% (inactive) | 27% (inactive) | 71% (active) | 92% (active)
OC1(C#CI)CCCCC1 | -7% (inactive) | 28% (inactive) | 98% (active) | 99% (active) | 100% (active)
CC1(C)CC(=O)C(C(=O)Nc2cccs2)=C(O)C1 | 4% (inactive) | 14% (inactive) | 17% (inactive) | 60% (inactive) | 99% (active)
CCCCCCNCCCNc1c2ccccc2nc2cccc([N+](=O)[O-])c12 | -1% (inactive) | 0% (inactive) | 5% (inactive) | 31% (inactive) | 96% (active)
C[n+]1c(-c2ccc(/C=N/NC(=O)c3ccc(C(=O)N/N=C/c4ccc(-c5cn6ccccc6[n+]5C)cc4)cc3)cc2)cn2ccccc21 | 13% (inactive) | 27% (inactive) | 63% (inactive) | 88% (active) | 82% (active)
CCCCOc1ccc2nc(C)cc(N=[N+]=[N-])c2c1 | 7% (inactive) | 6% (inactive) | 10% (inactive) | 33% (inactive) | 93% (active)
CCC(C)(C)c1ccc(Oc2ccccc2)c(N)c1 | -17% (inactive) | 0% (inactive) | 97% (active) | 99% (active) | 99% (active)
COc1ccc2c3c1OC(C)C31CC(=O)CCC1CC2 (stereo not given) | -8% (inactive) | -9% (inactive) | -7% (inactive) | -7% (inactive) | -11% (inactive)
